Compounds without any hit were thinned out: in the full panel of roughly 83,000, 20% have a hit.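 How to read the values: 0–100, growth inhibition (40 = 60% inhibited); 0, no net growth; -100 to 0, cell death (-40 = 40% of starting cells died; -100 = all dead).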 The source made the active and inactive calls. How the source made its calls: active means growth percent below 10; inactive means the rest.
Key:
Assay in all cases: NCI-60 one-dose screen, 48 h (100 = growth as untreated, 0 = no growth, -100 = all killed)
[1] = tested on: HCT-15 colon; details: 10 µM unless noted
[2] = tested on: HT29 colon; details: 10 µM unless noted
[3] = tested on: SNB-75 CNS; details: 10 µM unless noted
[4] = tested on: SNB-19 CNS; details: 10 µM unless noted
[5] = tested on: U251 CNS; details: 10 µM unless noted
[6] = tested on: PC-3 prostate; details: 10 µM unless noted
[7] = tested on: SK-MEL-5 melanoma; details: 10 µM unless noted
[8] = tested on: UACC-62 melanoma; details: 10 µM unless noted
[9] = tested on: LOX IMVI melanoma; details: 10 µM unless noted
[10] = tested on: SK-MEL-28 melanoma; details: 10 µM unless noted
[11] = tested on: SK-MEL-2 melanoma; details: 10 µM unless noted
[12] = tested on: EKVX NSCLC; details: 10 µM unless noted
[13] = tested on: SN12C renal; details: 10 µM unless noted
[14] = tested on: UO-31 renal; details: 10 µM unless noted
[15] = tested on: TK-10 renal; details: 10 µM unless noted
[16] = tested on: ACHN renal; details: 10 µM unless noted
[17] = tested on: CAKI-1 renal; details: 10 µM unless noted
[18] = tested on: A498 renal; details: 10 µM
[19] = tested on: HL-60(TB) leukemia; details: 10 µM unless noted
[20] = tested on: CCRF-CEM leukemia; details: 10 µM unless noted

Measured: growth

CCC[CH2][Sn]([CH2]CCC)([CH2]CCC)[O]c1ccc(Cl)cc1Cl
active: [1] -62.5% | [2] -52.3% | [3] -93.6% | [4] -81% | [5] -74% | [6] -70% | [7] -99.8% | [8] -88.4% | [9] -81.4% | [10] -96.9% | [11] -66.9% | [12] -51.7% | [13] -69% | [14] -85.3% | [15] -91.7% | [16] -69.5% | [17] -56.6% | [18] -98.1% | [19] -23.9%

CC(C)=CCc1c(O)c(C(=O)CC(C)C)c(O)c2c(-c3ccccc3)cc(=O)oc12
active: [7] -41.3%
inactive: [1] 30.3% | [2] 66.5% | [3] 81.3% | [4] 42.1% | [5] 41.3% | [6] 19.6% | [8] 12.2% | [9] 68.2% | [10] 39.2% | [11] 40.5% | [12] 36.7% | [13] 33.7% | [14] 44.9% | [15] 56.8% | [16] 59.4% | [17] 52.4% | [18] 32.6% | [19] 27.5% | [20] 23.6%

O=C1NC(=O)C(=Cc2cccn2CCCCCn2c3ccccc3c(=O)c3ccccc32)C(=O)N1
inactive: [1] 92.8% | [2] 103% | [3] 101% | [4] 101% | [5] 96.8% | [6] 91% | [7] 98.6% | [8] 90.7% | [9] 95.3% | [10] 111% | [11] 107% | [12] 105% | [13] 106% | [14] 79.4% | [15] 101% | [16] 105% | [17] 103% | [18] 104% | [19] 92.2% | [20] 100%

COC(=O)[C@@H](C)C[C@H](Cc1ccccc1)NC(=O)c1csc([C@@H](C[C@H](C(C)C)N(C)C(=O)[C@@H](NC(=O)CN(C)C)C2CC2)OC(C)=O)n1
active: [2] -24.4% | [7] -47.6% | [9] 8.77% | [18] 0.468% | [19] -27%
inactive: [1] 14.6% | [3] 37.4% | [4] 41% | [5] 12.7% | [6] 25.9% | [8] 63.8% | [10] 61.3% | [11] 11.6% | [12] 46.3% | [13] 46.8% | [14] 41.6% | [15] 45.5% | [16] 25.3% | [17] 63.5% | [20] 10.3%

Cc1cc(C)cc(Nc2nc3c(s2)CC[C@@]2(C)C3=CC[C@@H]3[C@@H]2CC[C@]2(C)C(=O)CC[C@@H]32)c1
active: [9] 4.43% | [20] 3.37%
inactive: [1] 19.1% | [2] 12.3% | [3] 70.5% | [4] 60.1% | [5] 46.6% | [6] 33.1% | [7] 91.6% | [8] 52.9% | [10] 59.1% | [11] 54.9% | [12] 89.4% | [13] 54.2% | [14] 59.4% | [15] 77.6% | [16] 63.4% | [17] 47.4% | [18] 78% | [19] 57.6%

C=CC[PH+](c1ccccc1)c1ccccc1.C=CC[PH+](c1ccccc1)c1ccccc1.[Cl][Pt][Cl]
inactive: [1] 31.4% | [2] 41.1% | [3] 66.2% | [4] 70.5% | [5] 37.5% | [6] 54.4% | [7] 85.8% | [8] 52.9% | [10] 28.4% | [11] 71.1% | [12] 50.8% | [13] 30.6% | [14] 31.5% | [15] 73.7% | [16] 35.9% | [17] 77.9% | [18] 99%
active: [9] -6.81% | [19] -19.4% | [20] 3.7%

CCCCCCCOC(C(=O)OCCN(CC)CC)(c1ccccc1)c1ccccc1
inactive: [1] 49.9% | [2] 31.4% | [3] 86.1% | [4] 94% | [5] 77.8% | [6] 61.2% | [7] 78.2% | [8] 103% | [9] 92.2% | [10] 96% | [11] 103% | [12] 76.1% | [13] 93.6% | [14] 69% | [15] 77.8% | [16] 92.3% | [17] 65.4% | [18] 82.4% | [19] 79.1% | [20] 82.5%

COc1ccc(C2=CC(c3ccc(OC)c(OC)c3)c3c(c4ccccc4oc3=O)O2)cc1OC (centres undefined)
inactive: [1] 13.6% | [4] 17.9% | [5] 24.2% | [7] 17.1% | [8] 36.8% | [9] 36% | [10] 50.9% | [12] 30.4% | [13] 58.7% | [14] 21.8% | [15] 42% | [16] 52.7%
active: [2] 3.84% | [3] -4.06% | [6] -18.3% | [11] 8.03% | [17] 7.77% | [18] -3.43% | [19] -59.9% | [20] -6.1%

CC(=O)O[C@@H]1CC[C@]2(C)[C@H]3CC[C@]4(C)C(=O)CC[C@H]4[C@@H]3C[C@@H]3SC(N)=N[C@@]32C1
inactive: [1] 35.2% | [2] 10.2% | [3] 73.2% | [4] 54.7% | [5] 37% | [6] 71% | [7] 32.5% | [8] 38.2% | [9] 66.3% | [10] 72.2% | [11] 49.8% | [12] 78.3% | [13] 77.3% | [14] 79.3% | [15] 91.1% | [16] 93.7% | [17] 61.1% | [18] 50.7% | [19] 44.5% | [20] 44.2%

CCN(CC)CCOC(=O)C(OC(C)C)(c1ccccc1)c1ccccc1
inactive: [1] 96.4% | [2] 79.7% | [3] 88.3% | [4] 96.2% | [5] 101% | [6] 83.7% | [7] 97.6% | [8] 103% | [9] 96.7% | [10] 99.6% | [11] 88.2% | [12] 93.5% | [13] 106% | [14] 79.1% | [15] 89% | [16] 104% | [17] 87.2% | [18] 72.6% | [19] 99.6% | [20] 102%

Nc1ccc2c(c1)Cc1cc(Br)ccc1-2
inactive: [1] 101% | [2] 119% | [3] 76.6% | [4] 101% | [5] 104% | [6] 89.6% | [7] 104% | [8] 88.8% | [9] 94.2% | [10] 116% | [11] 112% | [12] 64.2% | [13] 85.3% | [14] 49% | [15] 123% | [16] 106% | [17] 98.1% | [18] 76.4% | [19] 47.8% | [20] 50%

O=[As](O)(O)c1ccccc1[As](=O)(O)O
inactive: [1] 91.1% | [2] 109% | [3] 116% | [4] 109% | [5] 93.6% | [6] 93.3% | [7] 107% | [8] 98.5% | [9] 87.6% | [10] 117% | [11] 119% | [12] 110% | [13] 110% | [14] 78.8% | [15] 119% | [16] 91.1% | [17] 94.5% | [18] 102% | [19] 113% | [20] 110%

O[C@H](CN1CC1)[C@@H](O)CN1CC1
inactive: [1] 79.9% | [2] 72.5% | [3] 70.6% | [4] 74.5% | [5] 60.3% | [6] 75.8% | [7] 75.3% | [8] 72.4% | [9] 44.6% | [10] 106% | [11] 87% | [12] 94.6% | [13] 41.1% | [14] 51.1% | [15] 101% | [16] 24% | [18] 95.1% | [19] 30.7% | [20] 33.3%
active: [17] -0.578%

C[C@@]12CC[C@@H](O)C[C@@H]1CC[C@H]1[C@H]2CC[C@@]2(C)[C@H](c3ccc(=O)oc3)CC[C@@]12O
active: [1] -79.7% | [2] -67.5% | [3] -85% | [4] -99.8% | [5] -81.3% | [6] -22.5% | [7] -68.6% | [8] -71% | [9] -74.9% | [10] -43% | [11] -29.7% | [12] -86.4% | [13] -24.9% | [14] -96.2% | [15] -81.4% | [16] -90% | [17] -83.5% | [18] -29.9% | [19] -30.6% | [20] -9%

NC(N)=N/N=C\c1c[nH]c2ccc(Br)cc12
inactive: [1] 105% | [2] 92.3% | [3] 72.6% | [4] 67.1% | [5] 32.9% | [6] 72.2% | [7] 67.6% | [8] 101% | [9] 93.7% | [10] 100% | [11] 99.9% | [12] 93.8% | [13] 68.5% | [14] 86.1% | [15] 116% | [16] 95.4% | [17] 101% | [18] 89.7% | [19] 93.5% | [20] 78.6%

O=C(O)C(O)C(O)C1[O][Sb]([c]2ccc([N+](=O)[O-])cc2)[O]C1CO (centres undefined)
inactive: [1] 95.8% | [2] 101% | [3] 99.1% | [4] 94.9% | [5] 101% | [6] 100% | [7] 103% | [8] 91.9% | [9] 101% | [10] 106% | [11] 115% | [12] 105% | [13] 90.4% | [14] 96.4% | [15] 98.4% | [16] 101% | [17] 102% | [18] 83.6% | [19] 92.8% | [20] 98.5%

From PubChem BioAssay (NCI)
